From ChEMBL document CHEMBL3988442, “University of Dundee, Small-Polar-MMV Screening Library” (2021)
Among all 66,000 compounds or so, about 960 (1.5%) showed an effect of 50% or more. The sample as a whole holds a higher share of strong results than the screen did.

Test system: Trypanosoma brucei
Experiment: Trypanosoma brucei 72 hour study
Type: functional, organism-based
Parameters: scale not given: in the data most compounds retested in dose-response had high values

Structure (SMILES): CSc1ccc(CN(C)Cc2noc(C(C)(C)C)n2)cc1
- Percent Effect (30 µM, 30.03 µM): -12.59%

Structure (SMILES): Cc1ccc2c(n1)N(CCn1cccn1)CCN(CC1CC1)C2.O=C(O)C(F)(F)F.O=C(O)C(F)(F)F
- Percent Effect (30.3 µM, […]): -30.39%

Structure (SMILES): CS(=O)(=O)N1CCC(CNC(=O)C2CCCC2)CC1
- Percent Effect (30 µM, 30.03 µM): -35.01%

Structure (SMILES): COCCN1CCCC2(CCN(c3cc(C)c(C#N)c(C)n3)C2)C1=O (stereo unspecified)
- Percent Effect (30 µM, 30.03 µM): 50.02%

Structure (SMILES): Cc1cc(C)c(C#N)c(N2CCC3(CCCN(CCO)C3=O)C2)n1 (stereo unspecified)
- Percent Effect (30 µM, 30.03 µM): -17.57%

Structure (SMILES): Cc1cc(N2CCC3(CCCN(CCO)C3=O)C2)nc(C)c1C#N (stereo unspecified)
- Percent Effect (30 µM, 30.03 µM): -51.69%

Structure (SMILES): Cn1cccc1C(=O)N1CCC2(CCN(C(=O)c3cccnc3)C2)CC1.O=C(O)C(F)(F)F
- Percent Effect (30.3 µM, […]): -55.95%

Structure (SMILES): CC1c2ncc(CNC(=O)C3CC3)n2CCN1Cc1ccncc1.O=C(O)C(F)(F)F.O=C(O)C(F)(F)F (stereo unspecified)
- Percent Effect (30.3 µM, […]): -14.67%

Structure (SMILES): C[C@@H]1C(=O)NC[C@H]2CN(CCc3ccccc3)C[C@H]21.O=C(O)C(F)(F)F
- Percent Effect (30.3 µM, […]): -1.404%

Structure (SMILES): CCc1nc(CN(C(C)=O)C2CCN(CCc3ccccn3)C2)no1 (stereo unspecified)
- Percent Effect (10 µM): 65.29%

Structure (SMILES): CCc1nc(CN(C(C)=O)C2CCN(CCc3ccccc3)C2)no1 (stereo unspecified)
- Percent Effect (10 µM): -54.25%

Structure (SMILES): CCc1nc(CN(C)C2CCN(CCc3ccccn3)C2)no1 (stereo unspecified)
- Percent Effect (30 µM, 30.03 µM): 3.156%

Structure (SMILES): Cc1ccc(CN2C[C@@H]3[C@@H](C(=O)NCC4CC4)CCS(=O)(=O)[C@@H]3C2)cc1.O=C(O)C(F)(F)F
- Percent Effect (30.3 µM, […]): -76.84%

Structure (SMILES): O=C1C[C@H]2CC[C@@H](CN1)N2C(=O)Cc1ccsc1
- Percent Effect (30.3 µM, […]): -6.652%

Structure (SMILES): CN(C)C(=O)COCc1cncc2c1CCN(Cc1ccccn1)C2.O=C(O)C(F)(F)F.O=C(O)C(F)(F)F
- Percent Effect (30.3 µM, […]): -50.95%

Structure (SMILES): O=C(NC1CC1)[C@@H]1CCO[C@@H]2CCN(CCc3ccccc3)C[C@@H]21.O=C(O)C(F)(F)F
- Percent Effect (30.3 µM, […]): -14.39%

Structure (SMILES): CC(C)n1c2ccccc2c2c1cc(C(=O)N(C)C)n2C
- Percent Effect (30.3 µM, […]): -58.05%

Structure (SMILES): CC(CNC(=O)Nc1ccc(C#N)cc1)N1CCc2ccccc21 (stereo unspecified)
- Percent Effect (30.3 µM, […]): 100.3%

Structure (SMILES): CC(CNC(=O)c1ccc(C#N)cc1)N1CCc2ccccc21 (stereo unspecified)
- Percent Effect (30.3 µM, […]): 1.685%

Structure (SMILES): COc1ccc(NC(=O)NCC(C)N2CCc3ccccc32)cc1 (stereo unspecified)
- Percent Effect (30.3 µM, […]): -7.739%

Structure (SMILES): CC(=O)Nc1c(C)noc1/C=C\c1ccc(S(=O)(=O)NC2CC2)cc1
- Percent Effect (30.3 µM, […]): -2.674%

Structure (SMILES): Cc1ccccc1CN1CCCC1c1cccc(Nc2nccs2)n1 (stereo unspecified)
- Percent Effect (30.3 µM, […]): 5.594%

Structure (SMILES): c1ccc(CCN2CCCC2c2cccc(Nc3nccs3)n2)cc1 (stereo unspecified)
- Percent Effect (30.3 µM, […]): 29.28%

Structure (SMILES): COCC(=O)N1CCCC1c1cccc(Nc2ncc(C)s2)n1 (stereo unspecified)
- Percent Effect (30.3 µM, […]): 85.92%

Structure (SMILES): COCC(=O)N1CCCCC1c1ccnc(Nc2ncc(C)s2)n1 (stereo unspecified)
- Percent Effect (30.3 µM, […]): 16.03%

Structure (SMILES): CS(=O)(=O)N1CCCC1c1cccc(Nc2nccs2)n1 (stereo unspecified)
- Percent Effect (30.3 µM, […]): 92.1%

Structure (SMILES): Cc1cnc(Nc2cccc(C3CCCN3C(=O)CO)n2)s1 (stereo unspecified)
- Percent Effect (30.3 µM, […]): 28.67%

Structure (SMILES): Cc1nnc2n1CCN(C(=O)CN(C)Cc1ccccc1)C2
- Percent Effect (30.3 µM, […]): -14.91%

Structure (SMILES): O=C(NCC1CCOCC1)[C@@H]1CC[C@@H]2[C@@H](CCN2Cc2ccncc2)O1.O=C(O)C(F)(F)F.O=C(O)C(F)(F)F
- Percent Effect (30.3 µM, […]): -62.66%

Structure (SMILES): CCc1noc(CCC(=O)N[C@@H]2CC[C@@H](n3ccnc3C)[C@@H]2O)n1
- Percent Effect (30.3 µM, […]): -7.313%

Structure (SMILES): O=C(O)C(F)(F)F.c1coc(CN2CCO[C@H]3[C@H](OCC4CC4)CC[C@@H]32)c1
- Percent Effect (30.3 µM, […]): 0.4404%

Structure (SMILES): c1cc(NCc2ccsc2)cc(-c2nnc[nH]2)c1
- Percent Effect (30 µM, 30.03 µM): -50.24%

Structure (SMILES): Oc1ccc(Br)c(CNc2cccc(-c3nnc[nH]3)c2)c1
- Percent Effect (30 µM, 30.03 µM): 56.16%

Structure (SMILES): Oc1c(F)cc(CNc2cccc(-c3nnc[nH]3)c2)cc1F
- Percent Effect (30 µM, 30.03 µM): -51.33%

Structure (SMILES): CCCc1nc2c(c(C)c(C)n2Cc2ccccn2)c(N)c1CC
- Percent Effect (30.3 µM, […]): 99.32%

Structure (SMILES): CCCc1nc2c(c(C)c(C)n2Cc2cccnc2)c(N)c1CC
- Percent Effect (30.3 µM, […]): 26.57%

Structure (SMILES): CCCc1nc2c(c(C)c(C)n2Cc2ccncc2)c(N)c1CC
- Percent Effect (30.3 µM, […]): 11.66%

Structure (SMILES): COc1cccc(-c2noc(C3CCN(Cc4ccc(C)cc4)C3)n2)c1.Cl (stereo unspecified)
- Percent Effect (30.3 µM, […]): 4.598%

Structure (SMILES): Cc1nc(=O)c2ccccc2n1C1=CCN(CC(=O)N2CCCC2)CC1
- Percent Effect (30.3 µM, […]): 9.131%

Structure (SMILES): COc1cc(C(=O)N2CCCS2(=O)=O)cc(Cl)c1OC
- Percent Effect (30 µM, 30.03 µM): -12.01%

Structure (SMILES): CCCOc1c(Cl)cc(C(=O)N2CCOC23CCN(C)CC3)cc1Cl
- Percent Effect (30 µM, 30.03 µM): -15.42%

Structure (SMILES): CCN1CCC2(CC1)OCCN2C(=O)c1ccc(OC)c(Cl)c1.Cl
- Percent Effect (30 µM, 30.03 µM): 50.46%

Structure (SMILES): COc1ccc(C(=O)N2C[C@@H](CN3CCCCC3)[C@@H](CO)C2)cc1Cl
- Percent Effect (30 µM, 30.03 µM): 22.63%

Structure (SMILES): COCC1CC2(CCN(C(=O)c3ccc(OC)c(Cl)c3)CC2)CO1 (stereo unspecified)
- Percent Effect (30 µM, 30.03 µM): -6.719%

Structure (SMILES): CCN1CCC2(CC1)OCCN2C(=O)c1cc(Cl)c(OC)c(Cl)c1.Cl
- Percent Effect (30 µM, 30.03 µM): 89.37%

Structure (SMILES): COc1ccc(-c2cc3nn(CC(=O)NC(C)C)c(=O)n3c(C)n2)cc1
- Percent Effect (30 µM, 30.03 µM): -13.21%

Structure (SMILES): Cc1cc(C)cc(CN2CCN(Cc3cccc(CCN)c3)CC2=O)c1
- Percent Effect (30 µM, 30.03 µM): 35.33%

Structure (SMILES): CCc1cc(CN2C[C@H]3CC[C@@H]2CN(C2Cc4ccccc4C2)C3)on1
- Percent Effect (30 µM, 30.03 µM): 10.13%

Structure (SMILES): Cc1nnc(CN2CCCC2c2ccsc2)o1 (stereo unspecified)
- Percent Effect (30.3 µM, […]): -40.61%

Structure (SMILES): Cc1nnc(CN2CCCC2c2ccc(Cl)c(Cl)c2)o1 (stereo unspecified)
- Percent Effect (30.3 µM, […]): 3.085%

Structure (SMILES): Cc1nnc(CN2CCCC2c2ccc(C(C)(C)C)cc2)o1 (stereo unspecified)
- Percent Effect (30.3 µM, […]): 86.15%

Structure (SMILES): Cc1ccc(CN(CCCn2ccnc2)Cc2cc(F)ccc2F)s1.O=C(O)CC(O)(CC(=O)O)C(=O)O
- Percent Effect (30.3 µM, […]): -12.95%

Structure (SMILES): Cc1ccccc1-n1cnnc1SCCOCC1CCCO1 (stereo unspecified)
- Percent Effect (30 µM, 30.03 µM): -22.78%

Structure (SMILES): Cc1ccccc1-n1cnnc1SCC(=O)NCC1CCCO1 (stereo unspecified)
- Percent Effect (30 µM, 30.03 µM): -21.19%

Structure (SMILES): Cc1ccccc1-n1cnnc1SCC1CCCCO1 (stereo unspecified)
- Percent Effect (30 µM, 30.03 µM): 69.07%

Structure (SMILES): O=C(CCc1cccs1)N1CCCC(n2ccnc2)C1 (stereo unspecified)
- Percent Effect (10 µM): -23.55%
- Percent Effect (30.3 µM, […]): 37.83%

Structure (SMILES): Cc1cc(NC(=O)N2CCCC2C(=O)NC2CC2)c2ncccc2c1 (stereo unspecified)
- Percent Effect (30 µM, 30.03 µM): -28.65%

Structure (SMILES): Cc1cc(NC(=O)NC2CCN(C(C)C)CC2)c2ncccc2c1
- Percent Effect (30 µM, 30.03 µM): 56.47%

Structure (SMILES): Cc1cc(NC(=O)N2CCCC2C(C)(C)O)c2ncccc2c1 (stereo unspecified)
- Percent Effect (30 µM, 30.03 µM): -36.24%

Structure (SMILES): Cl.c1cn(-c2cncc(C3CCNCC3)n2)cn1
- Percent Effect (30.3 µM, […]): -40.04%
